Measurements published in PubChem BioAssay (Tox21).
“And” between values parts separate entries of the source, which are not always exact repeats. Equal values may be shown once. Records with an inconclusive call do not appear. The source made the active and inactive calls. Unless noted, the call rests on the fitted dose curve; in most records, active means well fitted curve in the direction sought with a large enough effect in the repeat runs; inconclusive means weak or mixed curves; inactive means no such curve, though single readings can be large; an effect the other way counts as inactive or inconclusive.

Columns and labels:
[1] = target: Peroxisome proliferator-activated receptor delta (Homo sapiens) (UniProt Q03181); assay: qHTS assay to identify small molecule antagonists of the peroxisome proliferator-activated receptor delta (PPARd) signaling pathway (AID 743215; active means well fitted inhibition curve with a large enough effect in the signal ratio in the repeat runs, not every such curve was filed as active; the % refers to the signal ratio;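 further: cells stimulated with agonist L165041 at 300 nM final during compound exposure; on the % scale 0 is the no-effect control and ±100 the full control effect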); conditions: HEK293H PPARd-UAS-bla, beta-lactamase FRET ratio, antagonist, 17 h; series mostly up to 62 µM
Peroxisome proliferator-activated receptor delta (Homo sapiens), sequence (Q03181 whole entry, looked up): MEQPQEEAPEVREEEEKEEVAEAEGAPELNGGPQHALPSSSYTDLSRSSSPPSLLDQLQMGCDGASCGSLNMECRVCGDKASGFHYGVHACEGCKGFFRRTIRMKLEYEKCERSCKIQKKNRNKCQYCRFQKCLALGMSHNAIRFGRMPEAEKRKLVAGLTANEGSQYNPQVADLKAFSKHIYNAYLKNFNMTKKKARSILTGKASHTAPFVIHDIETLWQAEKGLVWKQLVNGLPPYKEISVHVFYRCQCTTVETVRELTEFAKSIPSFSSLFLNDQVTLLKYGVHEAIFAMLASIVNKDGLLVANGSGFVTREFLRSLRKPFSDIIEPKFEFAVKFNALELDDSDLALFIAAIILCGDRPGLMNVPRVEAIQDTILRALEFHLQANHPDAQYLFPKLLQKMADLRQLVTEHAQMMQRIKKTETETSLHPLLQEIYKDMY
Outline: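 Read-out is beta-lactamase FRET fluorescence, measured 2 h after substrate addition at room temperature. Beforehand, UAS-bla HEK293H cells carrying the PPARd reporter were exposed to compounds with L165041 at 300 nM final for 17 h at 37 C.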

[2] = target: Bile acid receptor (Homo sapiens) (UniProt Q96RI1); assay: qHTS assay to identify small molecule agonists of the farnesoid-X-receptor (FXR) signaling pathway (AID 743220; active means well fitted activation curve with a large enough effect in the signal ratio in the repeat runs, not every such curve was filed as active; the % refers to the signal ratio; further: on the % scale 0 is the no-effect control and ±100 the full control effect); conditions: HEK293T FXR-UAS-bla, beta-lactamase FRET ratio, 16 h; series mostly up to 62.6 µM
Bile acid receptor (Homo sapiens), sequence (Q96RI1 whole entry, looked up): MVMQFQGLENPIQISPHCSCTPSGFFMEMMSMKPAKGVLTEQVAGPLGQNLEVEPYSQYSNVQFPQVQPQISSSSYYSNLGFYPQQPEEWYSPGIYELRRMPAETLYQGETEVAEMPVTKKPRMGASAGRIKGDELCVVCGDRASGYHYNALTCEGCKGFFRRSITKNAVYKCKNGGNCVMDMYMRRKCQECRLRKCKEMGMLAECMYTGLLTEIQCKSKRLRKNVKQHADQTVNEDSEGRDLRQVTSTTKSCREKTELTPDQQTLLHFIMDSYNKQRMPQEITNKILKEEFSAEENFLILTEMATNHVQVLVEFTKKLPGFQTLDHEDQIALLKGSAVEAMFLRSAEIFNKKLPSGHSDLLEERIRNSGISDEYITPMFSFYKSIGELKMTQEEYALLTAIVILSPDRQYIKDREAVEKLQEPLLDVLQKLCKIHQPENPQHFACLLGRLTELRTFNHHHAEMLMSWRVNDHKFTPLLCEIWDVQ
Outline: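 Beta-lactamase reporter under UAS control in GeneBLAzer FXR HEK 293T cells (5000/well) measured with LiveBLAzer FRET substrate after 2 h at room temperature. Compound exposure lasted 16 h at 37C.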

[3] = target: Vitamin D3 receptor (Homo sapiens) (UniProt P11473); assay: qHTS assay to identify small molecule agonists of the vitamin D receptor (VDR) signaling pathway (AID 743222; calls by dose curve; further: on the % scale 0 is the no-effect control and ±100 the full control effect); conditions: HEK293T VDR-UAS-bla, beta-lactamase FRET ratio, 16 h; series mostly up to 63.5 µM
Vitamin D3 receptor (Homo sapiens), sequence (P11473 whole entry, looked up): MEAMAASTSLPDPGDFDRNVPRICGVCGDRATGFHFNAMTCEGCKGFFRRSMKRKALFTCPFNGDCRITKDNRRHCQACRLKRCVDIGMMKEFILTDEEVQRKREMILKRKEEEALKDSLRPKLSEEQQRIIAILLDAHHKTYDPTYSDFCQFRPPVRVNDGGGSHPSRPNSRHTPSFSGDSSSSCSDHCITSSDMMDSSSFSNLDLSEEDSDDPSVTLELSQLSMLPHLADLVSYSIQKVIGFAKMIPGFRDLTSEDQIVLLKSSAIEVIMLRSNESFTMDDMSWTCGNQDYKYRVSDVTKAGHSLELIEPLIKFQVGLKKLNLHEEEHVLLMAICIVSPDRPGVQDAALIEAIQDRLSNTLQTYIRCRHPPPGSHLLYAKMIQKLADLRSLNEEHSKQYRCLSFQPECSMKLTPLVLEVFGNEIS
Outline: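 VDR-bla cells, 2,000/well; 4 h preincubation 37C; cpd (DMSO) 16 h; LiveBLAzer B/G substrate 2 h RT; fluorescence intensity read.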

[4] = target: Vitamin D3 receptor (Homo sapiens) (UniProt P11473); assay: qHTS assay to identify small molecule antagonists of the vitamin D receptor (VDR) signaling pathway (AID 743223; active means well fitted inhibition curve with a large enough effect in the signal ratio in the repeat runs, not every such curve was filed as active; the % refers to the signal ratio; further: on the % scale 0 is the no-effect control and ±100 the full control effect); conditions: VDR-UAS-bla HEK293T, beta-lactamase FRET ratio, 16 h; series mostly up to 61 µM
Outline: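 VDR-bla cells were treated with compound plus 3 nM final 1alpha,25-dihydroxyvitamin D3 for 16 h at 37C. Beta-lactamase reporter read by B/G FRET substrate fluorescence after 2 h at room temperature. qHTS format.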

[5] = qHTS assay to identify small molecule agonists of the vitamin D receptor (VDR) signaling pathway - cell viability counter screen (AID 743224); conditions: VDR-bla HEK293T viability, CellTiter-Glo luminescence, 16 h; series mostly up to 62.6 µM; further: nearly all actives have a fitted effect of over 50% in size; further: potency means the concentration at half of the fitted maximal effect
Outline: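 Luminescence from CellTiter-Glo, read after 30 min at room temperature, reports viability of VDR-bla cells treated with compounds for 16 h at 37C in the wells used for the beta-lactamase FRET read.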

[6] = qHTS assay to identify small molecule agonists of the NFkB signaling pathway - cell viability counter screen (AID 1159515; calls by dose curve; further: nearly all actives have a fitted effect of over 55% in size; further: potency means the concentration at half of the fitted maximal effect); conditions: NFkB-bla ME-180 viability, CellTiter-Glo luminescence, 5 h; series mostly up to 61 µM
Outline: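 Luminescence from CellTiter-Glo (30 min, room temperature) gives viability, measured in the same wells as the beta-lactamase reporter read. Cells were NFkB-bla ME-180, 2,000 per well, treated 5 hr with compounds.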

[7] = qHTS assay to identify small molecule antagonists of the retinoid-related orphan receptor gamma (ROR-gamma) signaling pathway - cell viability counter screen (AID 1159520); conditions: Tet-on RORgamma CHO cells viability, ATP luminescence, 16 h; series mostly up to 92.4 µM; further: nearly all actives have a fitted effect of over 50% in size; further: potency means the concentration at half of the fitted maximal effect
Outline: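 Tet-on ROR gamma CHO cells were given compounds for 2 hr, then doxycycline hyclate at 1 uM final, and incubated 16 hr at 37 C. Viability was measured as ATP content by CellTiter-Glo luminescence.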

[8] = target: Nuclear receptor ROR-gamma (Homo sapiens) (UniProt P51449); assay: qHTS assay to identify small molecule antagonists of the retinoid-related orphan receptor gamma (ROR-gamma) signaling pathway (AID 1159521; further: nearly all actives have a fitted effect of over 50% in size; further: potency means the concentration at half of the fitted maximal effect); conditions: Tet-on RORgamma CHO cells, RORE-luciferase, 16 h; series mostly up to 92.4 µM
Outline: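 Tet-on ROR-gamma CHO cells with ROR response element-luciferase reporter; compounds added 2 hr before 1 uM doxycycline induction, then 16 hr at 37 C. Antagonism scored as decreased ONE-Glo luminescence.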

[9] = qHTS assay to identify small molecule agonists of the AP-1 signaling pathway - cell viability counter screen (AID 1159525; calls by dose curve; further: nearly all actives have a fitted effect of over 55% in size; further: potency means the concentration at half of the fitted maximal effect); conditions: ME-180 AP-1-bla cells viability, ATP luminescence, 5 h; series mostly up to 76.8 µM
Outline: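 AP-1-bla ME-180 cells in Opti-MEM with 0.5% dialyzed FBS, compound exposure 5 h at 37 C in 15-point titration. Viability read in the same wells as ATP content by CellTiter-Glo luminescence, normalised to tetra-n-octylammonium bromide and DMSO controls.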

[10] = qHTS assay to identify small molecule agonists of the AP-1 signaling pathway (AID 1159526; calls by dose curve; further: on the % scale 0 is the no-effect control and ±100 the full control effect); conditions: ME-180 (cervical carcinoma) AP-1-bla reporter, beta-lactamase FRET ratio, 5 h; series mostly up to 76.8 µM
[11] = qHTS assay to identify small molecule agonists of the peroxisome proliferator-activated receptor delta (PPARd) signaling pathway - cell viability counter screen (AID 743211); conditions: PPARd-bla HEK293H viability, CellTiter-Glo luminescence, 17 h; series mostly up to 62.6 µM; further: nearly all actives have a fitted effect of over 55% in size; further: potency means the concentration at half of the fitted maximal effect
Outline: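 PPARd-bla HEK293H cells (3000/well) were pre-incubated 5 h at 37 C, then exposed to compound for 17 h at 37 C. After 2 h with LiveBLAzer substrate, CellTiter-Glo was added to the same wells; luminescence read after 30 min at room temperature.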

[12] = target: Bile acid receptor (Homo sapiens) (UniProt Q96RI1); assay: qHTS assay to identify small molecule antagonists of the farnesoid-X-receptor (FXR) signaling pathway (AID 743217; active means well fitted inhibition curve with a large enough effect in the signal ratio in the repeat runs, not every such curve was filed as active; the % refers to the signal ratio; further: potency means the concentration at half of the fitted maximal effect); conditions: HEK293T FXR-UAS-bla, beta-lactamase ratio, CDCA-stimulated, 16 h; series mostly up to 62.6 µM
Outline: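 HEK 293T FXR-UAS-bla, 5000 cells/well; compound + CDCA 50 uM final; 16 h, 37 °C; B/G FRET substrate 2 h RT; fluorescence.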

[13] = qHTS assay to identify small molecule agonists of the farnesoid-X-receptor (FXR) signaling pathway - cell viability counter screen (AID 743218); conditions: FXR-bla HEK293T viability, CellTiter-Glo luminescence, 16 h; series mostly up to 62.6 µM; further: nearly all actives have a fitted effect of over 45% in size; further: potency means the concentration at half of the fitted maximal effect
Outline: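 HEK 293T FXR-bla cells; 5 h pre-incubation, 16 h compound exposure at 37 C; LiveBLAzer substrate 2 h RT, then CellTiter-Glo 30 min RT, luminescence.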

[14] = qHTS assay to identify small molecule antagonists of the farnesoid-X-receptor (FXR) signaling pathway - cell viability counter screen (AID 743221; active means well fitted cell-killing curve with a large enough effect in the repeat runs, not every such curve was filed as active; further: nearly all actives have a fitted effect of over 50% in size; further: potency means the concentration at half of the fitted maximal effect); conditions: FXR-bla HEK293T viability, CellTiter-Glo luminescence, 16 h; series mostly up to 62.6 µM
Outline: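 GeneBLAzer FXR-UAS-bla HEK 293T cells, compound plus chenodeoxycholic acid (50 uM final), 16 h at 37 C. CellTiter-Glo added to the same wells after the beta-lactamase read; luminescence read after 30 min at room temperature as viability.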

[15] = qHTS assay to identify small molecule antagonists of the vitamin D receptor (VDR) signaling pathway - cell viability counter screen (AID 743225); conditions: VDR-bla HEK293T viability, CellTiter-Glo luminescence, 16 h; series mostly up to 61 µM; further: nearly all actives have a fitted effect of over 50% in size; further: potency means the concentration at half of the fitted maximal effect
Outline: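 VDR-UAS-bla HEK 293T cells were plated and incubated 4 h at 37C, then dosed with compound plus 3 nM (final) 1-alpha,25-dihydroxyvitamin D3 for 16 h. After the 2 h beta-lactamase read, viability in the same wells was read as CellTiter-Glo luminescence after 30 min at room temperature.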

[16] = target: Retinoic acid receptor RXR-alpha (Homo sapiens) (UniProt P19793); assay: qHTS assay to identify small molecule agonists of the RXR signaling pathway (AID 1159527; calls by dose curve; further: on the % scale 0 is the no-effect control and ±100 the full control effect; nearly all actives have a fitted effect of over 35% in size); conditions: HEK293T RXRa-UAS-bla, beta-lactamase ratio, 16 h; series mostly up to 76.8 µM
Retinoic acid receptor RXR-alpha (Homo sapiens), sequence (P19793 whole entry, looked up): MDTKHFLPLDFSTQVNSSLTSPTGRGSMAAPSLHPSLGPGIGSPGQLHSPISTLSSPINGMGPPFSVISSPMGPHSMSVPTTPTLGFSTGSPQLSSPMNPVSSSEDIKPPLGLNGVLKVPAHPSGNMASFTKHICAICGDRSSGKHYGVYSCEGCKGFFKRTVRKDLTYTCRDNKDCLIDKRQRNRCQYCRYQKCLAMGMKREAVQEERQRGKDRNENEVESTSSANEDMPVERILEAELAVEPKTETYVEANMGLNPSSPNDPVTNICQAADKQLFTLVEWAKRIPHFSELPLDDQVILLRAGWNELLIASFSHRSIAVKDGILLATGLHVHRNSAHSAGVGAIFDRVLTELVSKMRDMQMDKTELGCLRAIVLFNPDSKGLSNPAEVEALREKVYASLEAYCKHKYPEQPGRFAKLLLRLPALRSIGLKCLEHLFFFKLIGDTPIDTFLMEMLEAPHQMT
Outline: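 GeneBLAzer RXR-alpha-UAS-bla HEK 293T cells in 2% charcoal-stripped FBS medium were exposed to compounds for 16 hr at 37 C in agonist mode. Beta-lactamase reporter read as 460/530 nm FRET ratio after 2 hr substrate loading.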

[17] = qHTS assay to identify small molecule antagonists of the peroxisome proliferator-activated receptor delta (PPARd) signaling pathway - cell viability counter screen (AID 743213); conditions: PPARd-bla HEK293H viability, CellTiter-Glo luminescence, 17 h; series mostly up to 62 µM; further: nearly all actives have a fitted effect of over 50% in size; further: potency means the concentration at half of the fitted maximal effect
Outline: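 HEK293H PPARd UAS-bla cells, 5 h pre-incubation, compound + L165041 300 nM final, 17 h 37 C; B/G FRET substrate 2 h RT; then CellTiter-Glo 30 min RT, luminescence.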

[18] = target: Peroxisome proliferator-activated receptor delta (Homo sapiens) (UniProt Q03181); assay: qHTS assay to identify small molecule agonists of the peroxisome proliferator-activated receptor delta (PPARd) signaling pathway (AID 743212; calls by dose curve; further: on the % scale 0 is the no-effect control and ±100 the full control effect); conditions: HEK293H PPARd-UAS-bla, beta-lactamase FRET ratio, 17 h; series mostly up to 62.6 µM
Outline: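 Quantitative high-throughput agonist screen in a HEK293H beta-lactamase reporter line under UAS control. Compounds in DMSO, at 37 C. Fluorescence read after 2 h with FRET substrate at room temperature.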

CC(C)=CCNc1ncnc2c1ncn2[C@@H]1O[C@H](CO)[C@@H](O)[C@H]1O
inactive: Potency [1] | Potency [2] | Potency [3] | Potency [4] | Potency [10]
active: Potency [5] 11.9 µM | Potency [6] 8.49 µM | Potency [7] 10.6 µM | Potency [8] 13.3 µM | Potency [9] 6.01 µM

C=C(C)c1cccc(C(=C)C)c1
inactive: Potency [11] | Potency [1] | Potency [12] | Potency [13] | Potency [2] | Potency [14] | Potency [5] | Potency [15] | Potency [6] | Potency [7] | Potency [9] | Potency [10] | Potency [16]

O=S(=O)(O)c1ccc(N=Nc2c(O)ccc3ccccc23)cc1
active: Potency [13] 38.9 µM | Potency [14] 38.9 µM
inactive: Potency [11] | Potency [1] | Potency [3] | Potency [4] | Potency [6] | Potency [10]

O=C(O)O
active: Potency [8] 2.96 µM
inactive: viability change, negative = cytotoxic [13] 5.67% [at 5.95 µM] | activity change, negative = cytotoxicity [14] -10.5% [at 5.95 µM] | activity change, negative = inhibition [4] 0.752% [at 6.95 µM] | viability change, negative = cytotoxic [15] -0.215% [at 6.95 µM] | activity, negative = cytotoxic [6] -3.19% [at 6.95 µM] | activity, negative = cytotoxicity [7] 0.616% [at 8.39 µM] | viability change, negative = cytotoxic [9] -29.9% [at 6.97 µM]

Clc1ccnc(Cl)n1
inactive: Potency [11] | Potency [17] | Potency [13] | Potency [14] | Potency [3] | Potency [5] | Potency [15] | Potency [6] | Potency [7] | Potency [8] | Potency [9] | Potency [10] | Potency [16]

OC[C@@H](O)[C@@H](O)CO
inactive: Potency [11] | Potency [18] | Potency [17] | Potency [1] | Potency [13] | Potency [14] | Potency [5] | Potency [15] | Potency [6] | Potency [7] | Potency [9] | Potency [10] | Potency [16]

CCCCCCC1CCCC(=O)O1 (centres undefined)
inactive: Potency [11] | Potency [17] | Potency [1] | Potency [13] | Potency [14] | Potency [4] | Potency [15] | Potency [6] | Potency [8] | Potency [9] | Potency [10]

CN(C)c1ccc(C(=C2C=CC(=[N+](C)C)C=C2)c2ccc(N(C)C)cc2)cc1
active: Potency [11] 6.88 µM and 7.76 µM and 8.41 µM | Potency [17] 17.3 µM and 17.4 µM and 6.68 µM | Potency [12] 16.8 µM | Potency [13] 10.9 µM and 19.5 µM and 10.6 µM | Potency [14] 21.8 µM and 27.5 µM and 13.3 µM | Potency [5] 4.87 µM and 4.9 µM and 11.9 µM | Potency [15] 9.72 µM and 21.9 µM and 19 µM | Potency [6] 24.4 µM | Potency [7] 6.08 µM and 13.7 µM and 5.31 µM
inactive: Potency [3]

CC(C(=O)O)c1ccc2c(c1)[nH]c1ccc(Cl)cc12 (centres undefined)
inactive: Potency [11] | Potency [13] | Potency [2] | Potency [14] | Potency [4] | Potency [5] | Potency [15] | Potency [6] | Potency [9] | Potency [10]

Cc1cc(C(C)(C)C)cc(C)c1CC1=NCCN1
inactive: Potency [11] | Potency [18] | Potency [12] | Potency [13] | Potency [2] | Potency [14] | Potency [5] | Potency [15] | Potency [6] | Potency [8] | Potency [9] | Potency [10] | Potency [16]
